Source: PubChem BioAssay (NCATS)
Inconclusive results are not listed. Entries that show only a call come without a potency. Unmarked numbers belong to inactive results. Calls of active or inactive are those of the source. Unless noted, calls follow the shape of the dose curve; as a rule, active = well fitted curve in the direction sought with a large enough effect; inconclusive = small, poorly fitted or top-dose-only effect, or another doubt; inactive = no such curve, though single readings can be large; an effect the other way counts as inactive or inconclusive.

Key:
[1] = target: Cytochrome P450 3A4 (Homo sapiens) (UniProt P08684); assay: qHTS Assay for Inhibitors and Substrates of Cytochrome P450 3A4 (AID 884); also: nearly all actives have a fitted effect of over 50% in size; also: potency is read from the fitted curve at half-maximal effect
Summary of the method: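 20 nM human CYP3A4 with 25 uM Luciferin-PPXE (at KM) in 200 mM KPO4, preincubated 10 min with compound; NADPH regeneration started a 60 min RT reaction. Luciferin detected by luminescence, normalized to 57 uM ketoconazole as full inhibition.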

[2] = qHTS Assay for Identification of Small Molecule Agonists for Hypoxia Response Element Signaling Pathway (AID 914; active = well fitted activation curve with a large enough effect in the signal ratio, with a control signal flat, not every such curve was filed as active; the % refers to the signal ratio; also: potency is read from the fitted curve at half-maximal effect); conditions: ME-180 HRE-bla reporter, beta-lactamase ratio, CoCl2, 17 h; activation: active compounds read high
Summary of the method: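 HRE-bla ME-180 assay for agonist-like enhancement of an EC50 CoCl2 stimulus: 17 h at 37 degrees Celsius, CCF4 for 2.5 h, ratiometric 460/530 nm signal converted to %Activity and fitted to AC50.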

[3] = qHTS Assay for Identification of Small Molecule Antagonists for NFkB Signaling Pathway (AID 895; active = well fitted inhibition curve with a large enough effect in the signal ratio, with a control signal flat, not every such curve was filed as active; the % refers to the signal ratio; also: potency is read from the fitted curve at half-maximal effect)
Summary of the method: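 ME-180 NFkB-bla cells (beta-lactamase under NFkB response element), plated overnight, treated with compound then 10 pM TNF alpha (about EC50) for 5 hrs at 37 C. LiveBLAzer FRET read at 460/530 nm emission, 405 nm excitation.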

[4] = qHTS Assay for Identification of Small Molecule Antagonists for Thrombopoietin (TPO) Signaling Pathway (AID 918); conditions: TPO-dependent cell signaling reporter, antagonist mode; also: potency is read from the fitted curve at half-maximal effect; nearly all actives have a fitted effect of over 60% in size
Summary of the method: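 Murine Ba/F3 cells stably expressing human TPO receptor and a Glycoprotein IIb promoter–luciferase reporter were IL-3-starved overnight, treated with compounds plus TPO (26 pM final, its EC50) for 24 hrs at 37 C, then read by luminescence.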

[5] = target: ATP-dependent 6-phosphofructokinase (Trypanosoma brucei brucei) (UniProt O15648); assay: qHTS Assay to Find Inhibitors of T. brucei phosphofructokinase: hit validation (AID 492961);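 also: luminescence reports ADP formed as PFK phosphorylates fructose-6-phosphate with ATP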
Summary of the method: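 Compounds titrated; %activity normalized to 0x and 1x enzyme controls, curve-fitted. Readout: ADP-Glo luminescence after 45 min room-temperature reaction of 1.25 nM PFK, 0.1 mM ATP, 0.5 mM F6P, pH 8.0.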

[6] = qHTS profiling for inhibitors of Plasmodium falciparum proliferation (AID 504749); also: potency is read from the fitted curve at half-maximal effect; as to all read-outs here: nearly all actives have a fitted effect of over 60% in size; conditions: P. falciparum in erythrocytes, SYBR Green DNA, 72 h; for activity, negative = inhibition: at 28.7 µM (top of the series)
Summary of the method: (§1)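 Readout was DNA-dye fluorescence from lysed cultures, ex 485/em 535 nm. Parasitized red cells had grown 72 h with compound; data scaled between 0.29 uM artemisinin and DMSO wells and corrected using vehicle-only plates.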

[7] = tested on: AA1029; assay: as above; conditions: P. falciparum in erythrocytes, SYBR Green DNA, 72 h; series mostly up to 28.7 µM
Summary of the method: as §1

[8] = tested on: AS120; assay: as above; conditions: P. falciparum in erythrocytes, SYBR Green DNA, 72 h; series mostly up to 28.7 µM
Summary of the method: as §1

[9] = tested on: ATS95; assay: as above; conditions: P. falciparum in erythrocytes, SYBR Green DNA, 72 h; series mostly up to 28.7 µM
Summary of the method: as §1

[10] = tested on: CP203; assay: as above; conditions: P. falciparum in erythrocytes, SYBR Green DNA, 72 h; series mostly up to 28.7 µM
Summary of the method: as §1

[11] = tested on: CP217; assay: as above; conditions: P. falciparum in erythrocytes, SYBR Green DNA, 72 h; series mostly up to 28.7 µM
Summary of the method: as §1

[12] = tested on: CP238; assay: as above; conditions: P. falciparum in erythrocytes, SYBR Green DNA, 72 h; series mostly up to 28.7 µM
Summary of the method: as §1

[13] = tested on: CP252; assay: as above; conditions: P. falciparum in erythrocytes, SYBR Green DNA, 72 h; series mostly up to 28.7 µM
Summary of the method: as §1

[14] = tested on: CP265; assay: as above; conditions: P. falciparum in erythrocytes, SYBR Green DNA, 72 h; series mostly up to 28.7 µM
Summary of the method: as §1

[15] = tested on: DIV30; assay: as above; conditions: P. falciparum in erythrocytes, SYBR Green DNA, 72 h; series mostly up to 28.7 µM
Summary of the method: as §1

[16] = tested on: N140; assay: as above; conditions: P. falciparum in erythrocytes, SYBR Green DNA, 72 h; series mostly up to 28.7 µM
Summary of the method: as §1

[17] = tested on: P94_40; assay: as above; conditions: P. falciparum in erythrocytes, SYBR Green DNA, 72 h; series mostly up to 28.7 µM
Summary of the method: as §1

[18] = tested on: PAD; assay: as above; conditions: P. falciparum in erythrocytes, SYBR Green DNA, 72 h; series mostly up to 28.7 µM
Summary of the method: as §1

[19] = tested on: PC26; assay: as above; conditions: P. falciparum in erythrocytes, SYBR Green DNA, 72 h; series mostly up to 28.7 µM
Summary of the method: as §1

[20] = tested on: W2; assay: as above; conditions: P. falciparum in erythrocytes, SYBR Green DNA, 72 h; series mostly up to 28.7 µM
Summary of the method: as §1

Chain of ATP-dependent 6-phosphofructokinase (Trypanosoma brucei brucei) (O15648 whole entry, looked up): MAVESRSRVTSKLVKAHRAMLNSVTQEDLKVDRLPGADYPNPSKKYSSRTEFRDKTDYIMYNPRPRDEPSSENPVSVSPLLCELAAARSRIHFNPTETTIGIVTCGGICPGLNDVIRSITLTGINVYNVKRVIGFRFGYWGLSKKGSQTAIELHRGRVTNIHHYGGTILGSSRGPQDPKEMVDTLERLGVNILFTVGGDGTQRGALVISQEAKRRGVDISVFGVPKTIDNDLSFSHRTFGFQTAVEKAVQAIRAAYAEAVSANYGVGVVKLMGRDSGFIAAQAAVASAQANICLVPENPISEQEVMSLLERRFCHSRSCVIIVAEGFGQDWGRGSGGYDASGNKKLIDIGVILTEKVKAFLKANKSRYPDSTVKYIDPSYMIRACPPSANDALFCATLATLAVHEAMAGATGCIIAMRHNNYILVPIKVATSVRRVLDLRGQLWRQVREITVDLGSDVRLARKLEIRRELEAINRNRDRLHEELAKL
Chain of Cytochrome P450 3A4 (Homo sapiens) (P08684 whole entry, looked up): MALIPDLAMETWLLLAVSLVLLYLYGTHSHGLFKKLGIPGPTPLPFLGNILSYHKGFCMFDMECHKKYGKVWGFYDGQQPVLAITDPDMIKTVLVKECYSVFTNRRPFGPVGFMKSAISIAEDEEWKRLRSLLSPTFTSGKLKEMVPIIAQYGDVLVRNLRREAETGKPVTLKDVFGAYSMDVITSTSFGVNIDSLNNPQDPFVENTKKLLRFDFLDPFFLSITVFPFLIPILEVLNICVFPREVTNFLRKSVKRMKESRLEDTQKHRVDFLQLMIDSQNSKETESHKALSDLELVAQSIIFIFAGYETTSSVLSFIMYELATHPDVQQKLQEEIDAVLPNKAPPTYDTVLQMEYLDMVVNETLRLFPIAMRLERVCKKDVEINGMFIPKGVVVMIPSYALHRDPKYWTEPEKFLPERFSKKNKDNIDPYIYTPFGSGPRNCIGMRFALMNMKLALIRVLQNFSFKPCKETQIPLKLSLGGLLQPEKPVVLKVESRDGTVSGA

C[C@](O)(c1ccccc1)c1nccc2ccccc12
activity change, negative = inhibition [1]: 49.6% [at 11.4 µM]

COc1ccc(/C=C(\C#N)C(N)=O)c(OC)c1
Potency [1]: 2.51 µM (active)
activation [2]: -21.9%

CN(CCc1ccccn1)c1ccc2c(c1)Cc1ccccc1-2
Potency [1]: 2.51 µM (active)

NC(N)=Nc1nc2ccc([N+](=O)[O-])cc2[nH]1
activity change, negative = inhibition [1]: 107% [at 11.4 µM]

N#CCCn1c(=O)c(CCc2ccccc2)nc2cnc(Oc3ccccc3)nc21
Potency [1]: 2.51 µM (active)

C[C@]1(c2ccccc2)O[C@@H]2C[C@@H]3[C@@H]4CCC5=CC(=O)C=C[C@@]5(C)[C@]4(F)[C@H](O)C[C@]3(C)[C@@]2(C(=O)CO)O1
Potency [1]: 3.16 µM (active)

[N-]=[N+]=Nc1ccc(C(=O)CSC[C@@H](NC(=O)CC[C@@H](N)C(=O)O)C(=O)NCC(=O)O)cc1
Potency [3]: inactive

COc1cc2c(cc1OC)[C@H](c1ccccc1)CN(C)CC2
Potency [1]: inactive
Potency [3]: inactive

O=C(O)/C=C\[C@H](O)c1ccc(Cl)cc1
Potency [3]: inactive

Nc1ncnc2c1nc(Br)n2[C@@H]1O[C@H]2COP(=O)(O)O[C@@H]2[C@H]1O
Potency [3]: inactive

N[C@@H]1C=CC=C(C(=O)O)C1
Potency [3]: inactive

C=C/C(C)=C/[C@]1(C)SC(=O)C(C)=C1O
Potency [3]: inactive

OC[C@@H]1O[C@@H](n2cnc3c(N[C@@H]4C[C@@H]5CC[C@H]4C5)ncnc32)[C@@H](O)[C@H]1O
Potency [3]: inactive

CC(C)[C@H]1C(=O)C(C(N)=O)=C(O)[C@]2(O)C(=O)C3=C(O)c4c(O)ccc(N(C)C)c4C[C@H]3C[C@@H]12
Potency [3]: inactive
Potency [4]: 2.51 µM (active)

CSc1nc(N)c2ncn([C@@H]3O[C@@H](COP(=O)(O)OP(=O)(O)O)[C@@H](O)[C@H]3O)c2n1
Potency [3]: inactive

CC1(C)CCC(NC(=O)[C@H](N)CCC(=O)O)CC1
Potency [3]: inactive

Nc1nc(SCc2ccc([N+](=O)[O-])cc2)c2ncn([C@@H]3O[C@@H](CO)[C@@H](O)[C@H]3O)c2n1
Potency [3]: inactive

C[C@@H]1C(=O)N(C)C(=O)c2nc[nH]c21
Potency [3]: inactive

COc1cc([C@H](O)CO)ccc1O
Potency [3]: inactive

CC(C)(C)c1onc(OCP(=O)(O)O)c1C[C@@H](N)C(=O)O
Potency [3]: inactive

O=C(O)/C=C\C(=O)Nc1ccc2c(c1)C(=O)c1cc(F)ccc1-2
Potency [1]: 3.16 µM (active)

Nc1nc(Cl)nc2c1ncn2[C@@H]1O[C@@H](COP(=O)(O)OP(=O)(O)OP(=O)(O)O)[C@@H](O)[C@H]1O
Potency [3]: inactive

Nc1c2c(nc3ccccc13)CCC[C@H]2O
Potency [3]: inactive

CC[C@H](C)[C@@H]1O[C@]2(CC[C@@H]1C)C[C@H]1C[C@H](CC=C(C)[C@@H](O[C@H]3C[C@H](OC)[C@H](O[C@H]4C[C@H](OC)[C@H](O)[C@H](C)O4)[C@H](C)O3)[C@@H](C)C=CC=C3CO[C@@H]4[C@@H](O)C(C)=C[C@H](C(=O)O1)[C@@]34O)O2
Potency [4]: 12.6 µM (active)

O=S(=O)(NCCNC/C=C\c1ccc(Br)cc1)c1cccc2cnccc12
Potency [4]: 10 µM (active)

CO/N=C(\C(=O)N[C@@H]1C(=O)N2C(C(=O)[O-])=C(C[N+]3(C)CCCC3)CS[C@@H]12)c1csc(N)n1
outcome [5]: inactive
activity, negative = inhibition ([6]; parasite line A): 2.78%
activity, negative = inhibition ([6]; parasite line B): 10.9%
Potency [7]: inactive
Potency [8]: inactive
Potency [9]: inactive
Potency [10]: inactive
Potency [11]: inactive
Potency [12]: inactive
Potency [13]: inactive
Potency [14]: inactive
Potency [15]: inactive
Potency [16]: inactive
Potency [17]: inactive
Potency [18]: inactive
Potency [19]: inactive
Potency [20]: inactive

C[C@@H](C(=O)O)c1ccc(C[C@@H]2CCCC2=O)cc1
Potency [3]: inactive

O=C(Nc1ccccc1)N1CCC2(CC1)CCN(C(=O)c1ccco1)CC2
Potency [1]: inactive

COc1c2c(nc3ccccc13)O[C@@H]([C@@](C)(O)CO)C2
Potency [3]: inactive

C=C(C)[C@@H]1CC=C(C(=O)O)CC1
Potency [3]: inactive

COc1cc2nc(N3CCN(C(=O)OCc4ccccc4)[C@H](C(=O)NC(C)(C)C)C3)nc(N)c2cc1OC
Potency [1]: 3.98 µM (active)
Potency [3]: inactive
Potency [4]: 12.6 µM (active)

C[C@H]1C[C@@H]2[C@H]3CCC4=CC(=O)C=C[C@@]4(C)[C@@]3(Cl)[C@@H](O)C[C@]2(C)[C@]1(OC(=O)c1ccco1)C(=O)CCl
outcome [5]: inactive
Potency ([6]; parasite line B): 3.16 µM (active)
Potency [7]: 3.16 µM (active)
Potency [8]: 3.55 µM (active)
Potency [9]: 3.16 µM (active)
Potency [10]: 5.73 µM (active)
Potency [11]: 3.98 µM (active)
Potency [12]: 3.55 µM (active)
Potency [13]: inactive
Potency [14]: 3.55 µM (active)
Potency [15]: 6.42 µM (active)
Potency [16]: 3.55 µM (active)
Potency [17]: 3.55 µM (active)
Potency [18]: 3.98 µM (active)
Potency [19]: 6.42 µM (active)
Potency [20]: 3.61 µM (active)

CCNc1ncc2nc(-c3ccccc3)c(=O)n(C3CC3)c2n1
Potency [2]: 2.51 µM (active)

CN(C)C(=O)/N=N\C(=O)N(C)C
Potency [4]: 10 µM (active)

C[C@@H]1C[C@H]2[C@H]3C[C@@H](F)C4=CC(=O)C=C[C@]4(C)[C@@]3(Cl)[C@@H](O)C[C@@]2(C)[C@@H]1C(=O)COC(=O)C(C)(C)C
outcome [5]: inactive
activity, negative = inhibition ([6]; parasite line A): 0.272%
activity, negative = inhibition ([6]; parasite line B): -10.2%
Potency [7]: inactive
Potency [8]: inactive
Potency [9]: inactive
Potency [10]: inactive
Potency [11]: inactive
Potency [12]: inactive
Potency [13]: inactive
Potency [14]: inactive
Potency [15]: inactive
Potency [16]: inactive
Potency [17]: inactive
Potency [18]: inactive
Potency [19]: inactive
Potency [20]: 10.7 µM (active)

C=CCN1CCc2c(cc(O)c(O)c2Cl)[C@H](c2ccccc2)C1
Potency [1]: inactive
Potency [3]: 12.6 µM (active)

Cc1cccc(C)c1OC[C@@H](N)C(C)C
activation [2]: -2.64%

OC[C@@H]1O[C@@H](n2cnc3c(NC4CCCCC4)ncnc32)[C@@H](O)[C@H]1O
Potency [3]: inactive
activation [2]: -22.9%

NCCC1([N+](=O)[O-])CCNCC1
activation [2]: 13.3%
